Source: PubChem
D2 ag-1: Beta-Arrestin HTS for Positive Allosteric Modulators of the Human D2 Dopamine Receptor: Agonists; actives 0.084% (n = 360,000); AID 624465, 2012; DiscoveRx PathHunter D2 beta-arrestin, luminescence, 90 min; 100% = 57 uM dopamine signal; D(2) dopamine receptor (Homo sapiens), P14416; activation, % (concentration not given with the values); in the data active = activation above about 40%; inconclusive = between about 15% and that limit
Target sequence (P14416 whole entry, looked up): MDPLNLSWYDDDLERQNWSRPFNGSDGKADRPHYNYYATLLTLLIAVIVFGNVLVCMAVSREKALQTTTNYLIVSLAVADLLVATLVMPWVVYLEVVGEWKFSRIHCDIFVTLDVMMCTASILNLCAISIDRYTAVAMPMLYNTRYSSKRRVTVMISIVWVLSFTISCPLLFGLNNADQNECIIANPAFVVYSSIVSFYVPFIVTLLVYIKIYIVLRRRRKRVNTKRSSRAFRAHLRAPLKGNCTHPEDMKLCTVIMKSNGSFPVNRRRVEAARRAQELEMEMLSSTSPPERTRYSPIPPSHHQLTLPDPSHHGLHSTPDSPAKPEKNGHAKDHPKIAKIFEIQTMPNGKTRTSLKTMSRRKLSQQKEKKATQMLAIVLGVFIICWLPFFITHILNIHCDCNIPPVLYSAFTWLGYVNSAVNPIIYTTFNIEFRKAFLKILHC
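DiscoveRx PathHunter D2 beta-arrestin cells (2,100/well) attached overnight, then compound-stimulated 90 min at 37 C in HBSS/10 mM HEPES/0.1% Tween-20 buffer; beta-galactosidase complementation read by luminescence after 1 h at ambient temperature. Dopamine 57 uM final (EC100) as control.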
D2 antag: HTS Assay for Allosteric Antagonists of the Human D2 Dopamine Receptor: Primary Screen for Antagonists; actives 2% (n = 340,000); D(2) dopamine receptor (Homo sapiens), P14416; HEK293 TREx D2 cells, calcium flux, dopamine EC80; inhibition, % at 10 µM; in the data active = inhibition above about 30%; inactive = below that, where a call was filed; also: 0% is about no effect
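Inhibition of EC80 dopamine-driven calcium flux, recorded kinetically, defines activity here; cells are a tetracycline-induced HEK293 T-REx line expressing force-coupled D2.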
D2 PAM-1: HTS Assay for Positive Allosteric Modulators of the Human D2 Dopamine Receptor: Primary Screen for Potentiators; D(2) dopamine receptor (Homo sapiens), P14416; HEK293 T-REx D2, calcium flux, EC20 dopamine potentiation; potentiation, % at 10 µM; actives 0.34% (n = 340,000); AID 485347, 2010;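 active = potentiation over 3 SD above the plate norm, cut at about 30% in these data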; also: 0% is about no effect
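Potentiation of an EC20 dopamine calcium response is measured in a force-coupled, tetracycline-inducible Hek293 Trex D2 line. Compound-only kinetic reads over 180 s flag agonists before dopamine addition.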
D2 PAM-2: Beta-Arrestin HTS for Positive Allosteric Modulators of the Human D2 Dopamine Receptor: Potentiators; D(2) dopamine receptor (Homo sapiens), P14416; DiscoveRx D2 beta-arrestin cells, luminescence, 90 min; 100% = 57 uM dopamine signal; potentiation, % (test concentration not listed); actives 0.23% (n = 360,000); in the data active = potentiation above about 50%; inconclusive = mostly about 30% to 49%
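PathHunter D2 cells, attached overnight at 37 deg C, received compound in DMSO plus dopamine at EC20 (50 nM final) for 90 min at 37 deg C. Beta-arrestin recruitment was read as luminescence after 1 h with detection reagent at ambient temperature.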
D2 ag-2: HTS Assay for Allosteric Agonists of the Human D2 Dopamine Receptor: Primary Screen for Agonists | D(2) dopamine receptor (Homo sapiens), P14416 | activation, % at 2 µM | HEK293 T-REx D2 cells, calcium flux agonist mode | actives 0.53% (n = 340,000);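 active = activation over 3 SD above normal in the single-dose calcium agonist read, cut at about 30% in these data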; also: 0% is about no effect
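Tetracycline-induced HEK293 Trex cells with D2 receptor force-coupled to calcium signaling, plated overnight at 30 C and loaded with no-wash calcium dye. Calcium flux read kinetically for 180 s after compound addition; responses flag agonists.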
D3 ag: qHTS of D3 Dopamine Receptor Agonist: D3 Dopamine Receptor B-arrestin Agonist Confirmatory Assay; shares compounds with D2 ag-2; DiscoveRx D3 beta-arrestin cells, luminescence, 90 min; Potency, µM (highest dose often 76.9 µM), inactives show at the highest dose activation, most hits filed as activators; actives 4% (n = 2,300);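 also: potency is read from the fitted curve at half-maximal effect; 100% = dopamine control response; nearly all actives have a fitted effect of over 70% in size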
D2 ag-3: qHTS of D3 Dopamine Receptor Agonist: D2 Dopamine Receptor B-arrestin Agonist Counterscreen | shares compounds with D2 ag-2 | DiscoveRx PathHunter D2 beta-arrestin, luminescence, 90 min; response scale: percent relative to full dopamine signal | Potency, µM (titrated, usually from 76.9 µM), for inactives: at the top dose activation, actives largely listed as activators | actives 5.9% (n = 2,300) | AID 720507, 2013; also: potency is read from the fitted curve at half-maximal effect; % of control where 0% means no effect; nearly all actives have a fitted effect of over 70% in size
* = called active by the depositor; ? = inconclusive; . = no result given. The list is not random: actives were taken first. Their share in the collection is about 2.4%. Unless noted, calls follow the shape of the dose curve; as a rule, active = well fitted activation curve with a large enough effect; inconclusive = small, poorly fitted or top-dose-only effect; inactive = flat fitted curve, though single readings scatter.

SMILES	D2 ag-1	D2 antag	D2 PAM-1	D2 PAM-2	D2 ag-2	D3 ag	D2 ag-3
CCCCn1c2ccc(F)cc2c2nnc(SCCN3CCOCC3)nc21	5	8	-4	-12	0	.	.
COc1ccc(Nc2ncc(C(=O)N3CCN(c4cccc(Cl)c4)CC3)c3ccccc23)cc1	.	.	-9	.	0	.	.
CC1(C)CC(=O)C2=C(C1)N(c1ccc(F)cc1)C(=O)NC2(C(F)(F)F)C(F)(F)F	-1	8	-19	8	-1	.	.
O=C(NCCN1CCN(c2cccc(Cl)c2)CC1)c1ccc(CSc2nc3ccncc3[nH]2)cc1	9	86*	-14	-13	46*	22µM*	?
O=C(CCN1C(=O)COc2ccccc21)NCCN1CCN(c2ccccc2F)CC1	2	45*	-24	-27	36*	-5%	1%
Cc1ccc(-c2nnc3ccccc3c2C(=O)Nc2cccc(C(F)(F)F)c2)cc1	.	.	1	.	0	.	.
COc1ccccc1NC(=O)N1CCN(c2ccccn2)CC1	-4	-30	-10	4	37*	5%	0%
CN(c1ccccc1)S(=O)(=O)c1ccc(NC(=O)c2nc(S(C)(=O)=O)ncc2Cl)cc1	-11	3	8	-63	6	-21%	-11%
COc1cc(OC)cc(-c2c(-c3cccs3)c3cc(-c4ccc(N(C)C)nc4)ccc3n2C)c1	-4	3	20	-3	0	2%	14%
COc1ccc(C(=O)NCN2CCN(c3ccccc3)CC2)cc1OC	9	23	-20	7	64*	1%	22%
Cc1nc(-c2ccc(C)c(S(=O)(=O)N3CCC(C(=O)NCc4ccc(F)cc4)CC3)c2)no1	.	.	14	.	0	.	.
COc1ccc(C(CNC(=O)CSc2ccccc2F)N2CCOCC2)cc1 (centres undefined)	-1	3	12	-5	2	.	.
CCN(CC)S(=O)(=O)c1cccc(C(=O)N/N=C2\CCCC(=O)C2)c1	-7	17	-3	-9	4	.	.
CCCCN(CC)CCCNC(=O)CC1Nc2ccccc2NC1=O (centres undefined)	9	40*	-14	-7	75*	-1%	2%
Cc1ccc(S(=O)(=O)N2CCN(C(=O)CN3CCc4ccccc4C3)CC2)cc1	2	3	-18	-12	15	.	.
O=S(=O)(c1ccc(Br)cc1)N1CCn2cccc2C1c1ccc(Br)cc1 (centres undefined)	.	.	18	.	1	.	.
Cc1nc2nc(C)c(CCC(=O)NCCCN3CCN(c4cccc(Cl)c4)CC3)c(C)n2n1	?	73*	-14	-16	75*	10%	?
C=CCn1c(SC(C)C(=O)c2c(N)n(C)c(=O)n(C)c2=O)nnc1-c1ccoc1C (centres undefined)	5	-7	-8	6	32*	-27%	5%
Cc1cccc(C(=O)NCCN2CCN(c3ccccc3)CC2)c1	2	91*	-22	-21	49*	?	6%
O=C(CN1CCN(c2ccccc2F)CC1)c1ccc2cc[nH]c2c1	-4	29	-25	-14	28	9%	12%
O=C(COCc1cc(-c2cccs2)on1)NCc1ccc(F)cc1	.	.	2	.	0	.	.
Cc1ccc(S(=O)(=O)N2CCN(C(=O)COC(=O)/C=C/c3ccccc3)CC2)c(C)c1	0	19	12	-6	1	-8%	-4%
CCOc1ccccc1N1CCN(Cc2cccc(OC)c2O)CC1	13	68*	-5	-2	45*	-12%	29%
COc1ccccc1N1CCN(Cc2cc3c(cc2O)OCO3)CC1	0	98*	-30	-18	75*	-8%	9%
CN1CCN(C(CNC(=O)C(=O)Nc2cccc(Cl)c2)c2ccc3c(c2)OCO3)CC1 (centres undefined)	.	.	2	.	.	.	.
SMILES	D2 ag-1	D2 antag	D2 PAM-1	D2 PAM-2	D2 ag-2	D3 ag	D2 ag-3
CCOC(=O)N1CCN(C(=O)COc2ccc(S(=O)(=O)Nc3ccc(OCC)cc3)cc2)CC1	1	4	11	13	0	.	.
CC(C)(C)C1CCC(OCC(O)CN2CCN(c3ccccn3)CC2)CC1 (centres undefined)	?	63*	-32	20	62*	0.63µM*	20µM*
COc1ccccc1N1CCN(CC(O)COc2ccc(C)c(C)c2)CC1 (centres undefined)	-2	.	.	-20	.	.	.
CC(C)N(C(C)C)S(=O)(=O)c1ccc(N2CCc3ccccc3C2)nc1	-5	1	-10	2	1	.	.
COc1ccc(CNc2nc3ccccc3n2CCN2CCCCC2)c(OC)c1	-6	0	-20	-44	7	.	.
CC(=O)N/C(=C/C(C)C)c1ccccc1	-1	1	-7	-2	0	-2%	-4%
N/C(Cc1ccc([N+](=O)[O-])cc1)=N\OC(=O)Cc1ccccc1	15	11	9	-1	-1	.	.
O=C1CC(c2ccco2)CC(O)=C1C=NCCN1CCNCC1 (centres undefined)	-1	-6	-5	-1	1	.	.
COc1ccc(NC(=O)CSc2ccc3nnc(CCNC(=O)c4ccccc4)n3n2)cc1	-3	21	-3	-9	0	-8%	2%
CCc1noc(C)c1C(=O)NNC(=O)c1cc(OC)cc(OC)c1	0	-21	-8	-1	2	-3%	-4%
Cc1ccc(S(=O)(=O)c2ccc([N+](=O)[O-])cn2)cc1	-7	4	8	24	0	.	.
COc1cc(C(=O)OCc2ccc(C)cc2)cc(NC(=O)c2cccs2)c1OC	-5	38*	20	9	6	-6%	22%
Cc1ccc(CNC(=O)CN(C2CCCCC2)S(C)(=O)=O)cc1	-4	3	-6	-7	0	.	.
COc1ccc(-c2c(-c3cc(OC)cc(OC)c3)n(C)c3ccc(-c4cccc5[nH]ccc45)cc23)cc1	-2	2	16	-1	0	0%	3%
O=C(CCN1CCN(c2ccccc2)CC1)Nc1nccs1	14	93*	-31	-28	71*	25%	16%
Cc1ccccc1-c1nc(CN2CCC(C(=O)NC(C)C)CC2)c(C)o1	.	.	-1	.	-1	.	.
